# Measurements published in the supplement of paper PMC3334620.
# Whole data set: some 33,000 sequences, median “E-score (-0.5 to 0.5)” near -0.01, cut for the highest 2% near 0.26. The sample holds the highest values, similar sequences and a random draw of the others, so the mix is not that of the screen.
# Molecular target: Ste12 (UniProt P13574)
# Test: PBM E-score (8-mer binding enrichment) (E-score (-0.5 to 0.5)); higher = stronger / more preferred TF binding
# Conditions: protein concentration: 200 nM; construct: GST-DNA-binding domain
# Experimental: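 Universal 'all 10-mer' protein binding microarrays (Agilent AMADID 015681) probed with GST-tagged S. cerevisiae TFs (full-length or DBD) made by in vitro transcription/translation (PURExpress), about 100-200 nM. Bound TF was detected with fluorescent anti-GST. Each ungapped 8-mer (which stands for itself and its reverse complement) is scored by the PBM enrichment score (E-score), a modified Wilcoxon-Mann-Whitney statistic from -0.5 to +0.5, computed with the Universal PBM Analysis Suite. Scale: above 0.35 generally sequence-specific binding.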
# UniProt P13574, sequence (P13574 whole entry): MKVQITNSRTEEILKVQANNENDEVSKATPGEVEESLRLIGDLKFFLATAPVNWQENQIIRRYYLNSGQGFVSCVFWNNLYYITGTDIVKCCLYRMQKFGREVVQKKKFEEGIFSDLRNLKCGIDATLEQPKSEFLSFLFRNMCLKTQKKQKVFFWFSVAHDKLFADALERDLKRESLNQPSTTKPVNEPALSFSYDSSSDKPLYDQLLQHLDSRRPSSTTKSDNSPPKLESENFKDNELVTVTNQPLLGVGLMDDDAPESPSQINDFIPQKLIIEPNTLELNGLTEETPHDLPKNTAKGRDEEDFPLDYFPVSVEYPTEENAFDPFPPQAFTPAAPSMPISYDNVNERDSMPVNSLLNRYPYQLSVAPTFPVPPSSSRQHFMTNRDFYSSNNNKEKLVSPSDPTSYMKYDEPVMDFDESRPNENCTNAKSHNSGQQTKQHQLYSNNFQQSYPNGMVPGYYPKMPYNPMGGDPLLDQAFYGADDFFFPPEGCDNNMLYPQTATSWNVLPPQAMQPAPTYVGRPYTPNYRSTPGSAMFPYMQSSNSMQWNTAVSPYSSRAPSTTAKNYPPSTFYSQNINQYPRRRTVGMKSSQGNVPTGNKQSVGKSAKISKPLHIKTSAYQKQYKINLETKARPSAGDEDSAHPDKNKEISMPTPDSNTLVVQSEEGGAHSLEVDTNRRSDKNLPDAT
row,Sequence,PBM E-score
1,AAGAAAAT,0.254
2,CACGTTAC,0.0456
3,AACATTTA,0.29
4,AGGAAAAA,0.16
5,TAAATGAA,0.185
6,TTATGCAA,0.0901
7,GTTTCATA,0.481
8,GAGAGAAC,-0.0294
9,GAAACCTC,0.318
10,AAAAAATA,0.267
11,ATATTTTA,0.235
12,AAAACAAT,0.225
13,ATAACATC,0.0956
14,CAATATTA,0.176
15,GGAGCTTA,-0.219
16,CAAACATG,0.179
17,AGAAAACA,0.152
18,CGAGCCGA,-0.0584
19,CAAACATA,0.23
20,AATATATT,0.326
21,CCCCGTTA,-0.00038
22,CCGACACA,-0.0323
23,ATATTAAT,0.298

row,Sequence,PBM E-score
1,ATAAAGAC,-0.0448
2,AACGACCC,-0.126
3,GACTCCCC,-0.26
4,AAGTTTTG,0.116
5,AAAACAAC,0.154
6,GGTAAACA,0.28
7,CCCCATTA,-0.193
8,GTGTTTAA,0.155
9,AATTTTGG,0.104
10,GCATGCCC,0.105
11,GGAAAAGA,0.05
12,ATATTAAA,0.29
13,AAAATAAG,0.183
14,CTGAAAGA,0.00814
15,GGACAGGA,-0.152
16,TAAATAAA,0.228
17,ACAATTTA,0.163
18,CGCTCGAA,-0.0852
19,GTTTTAAA,0.378
20,ATTTTTTG,0.222
21,TTAAAGAA,0.251
22,ATTTTTTA,0.331
23,ACAAAAAG,0.125

row,Sequence,PBM E-score
1,ACGGGTAC,-0.139
2,GGGGTTTA,0.00666
3,CTCTTTAA,-0.122
4,AACATTAT,0.125
5,AATCGACA,0.248
6,CATTTCCC,0.295
7,CATTTATC,0.0356
8,CCCATACG,-0.123
9,CGTTTTAA,0.319
10,CGCTAACC,-0.0284
11,CTTAATAC,0.207
12,ACCGATGC,-0.0639
13,ACTAGTTA,0.027
14,TGGTGAAA,0.277
15,ATGAGAGC,-0.126
16,ATTTTGTG,0.281
17,CGCCTAGA,-0.0727
18,TATTAAAA,0.341
19,ACGAAACC,0.242
20,GGGGGAAA,0.241
21,CACGCGTG,0.221
22,AACTATGT,-0.0705
23,CTTCAAAA,0.191

row,Sequence,PBM E-score
1,ACTTTAAG,0.225
2,AATATCAC,0.107
3,ACCCCACG,-0.159
4,ATCCCCTC,0.303
5,TTATCGAA,0.196
6,ATTAAAGA,0.0703
7,AATCTTAT,0.0186
8,CTTTCGAA,0.0433
9,AACAAAAT,0.11
10,GCCACAGC,-0.299
11,GTCCATAA,-0.172
12,GGGCATAA,0.218
13,GCGTTTCC,0.0828
14,AAACACAG,0.118
15,TTATTAAA,0.321
16,AAACCCAT,0.131
17,AGGGCGGC,-0.0895
18,CGGGCGTA,-0.0442
19,AGATCCCG,0.0252
20,CCTGTTTA,0.0871
